# Laboratory results published in PubChem BioAssay AID431 (Sanford-Burnham Center for Chemical Genomics, 2006).
# Out of some 63,000 compounds screened, about 1,100 (1.7%) were called active. The full list was thinned out, with actives kept by preference. Measured potencies and affinities stand elsewhere. Values without a mark were called inactive.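 Rule for the calls: active = compounds whose percent cytotoxicity in the single-dose primary screen, scaled between solvent and toxic-drug controls, exceeds 50; inactive = the rest.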
# Experiment: viability loss of HPDE-C7K cells – cell-based, fluorescence, HTS, primary screen (AID 431);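 note: 0% = DMSO solvent wells and 100% = doxorubicin-treated wells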
# Conditions: HPDE-C7K KRASV12 cells, Alamar Blue viability, 48 h; at 10 µM; stronger effect = higher value
row,SMILES,cytotoxicity
1,Cc1ccc2c(c1)-c1ccccc1S(=O)(=O)N2,11.5%
2,COc1ccc(S(=O)(=O)Cc2ccc(C(=O)N3CCN(c4cccc(C)c4C)CC3)o2)cc1,48.2%
3,c1ccc(C2=Nn3c(nnc3-c3n[nH]c4c3CCC4)SC2)cc1,10.4%
4,CCOC(=O)c1c(C)oc2c1c(C=NCc1ccccn1)c(O)c1ccccc12,99.2% (active)
5,Cc1ccc(-n2ncc(C(=O)N3CCc4ccccc4C3)c2NC(=O)c2ccco2)cc1C,80.3% (active)
6,COc1cccc(N(CC(=O)Nc2ccccc2C)S(C)(=O)=O)c1,14.1%
7,Cn1c(=O)c2c(nc(Br)n2Cc2c(F)cccc2Cl)n(C)c1=O,-11.4%
8,CC(C)(C)C(=O)/C=C(N)/C=C/c1ccccc1,-7%
9,CCOc1ccc(Cn2c(=O)oc3ccc(C)cc32)cc1OC,-2.4%
10,C=C(C)COc1ccc(-c2ncncc2Oc2ccc(OC)cc2)c(O)c1,17.6%
11,CCN(CC)c1ccc(NC(=O)c2ccc(NC(=O)C3CCCO3)cc2)c(C)c1 (stereo not given),-1.3%
12,N#CC1=C(N)NC(SCC(=O)Nc2ccccc2)=C(C#N)C12CCCC2,0.4%
13,Cc1ccc(C(c2nnnn2C(C)(C)C)N(Cc2ccco2)Cc2cccs2)cc1 (stereo not given),1.5%
14,O=C1COc2ccc3ccccc3c2CN1,-9.6%
15,c1ccc(Cn2nnnc2C(c2cccs2)N2CCOCC2)cc1 (stereo not given),-11.8%
16,Cc1ccc(C)n1-c1ncn[nH]1,1.3%
17,CC(C)(C)c1ccc(-c2nc(C#N)c(NCc3ccncc3)o2)cc1,60.5% (active)
18,O=C(c1c(Cl)nc2sccn12)N1CCN(c2cccc(Cl)c2)CC1,64.5% (active)
19,CCCC(=O)NC(c1ccco1)c1cc(Cl)c2cccnc2c1O (stereo not given),59.2% (active)
20,COc1cccc(NC(=O)CN2CCN(S(=O)(=O)c3ccc(C(C)C)cc3)CC2)c1,-4.2%

row,SMILES,cytotoxicity
1,CC(=O)O[C@H]1C(=O)[C@]2(C)[C@H]([C@H](OC(=O)c3ccccc3)[C@]3(O)C[C@H](OC(=O)[C@H](O)[C@@H](NC(=O)c4ccccc4)c4ccccc4)C(C)=C1C3(C)C)[C@]1(OC(C)=O)CO[C@@H]1C[C@@H]2O,67.2% (active)
2,CCSC1=N/C(=C\c2ccc3c(c2)OCO3)C(=O)S1,40.9%
3,C#CCSC1=C(C#N)C(c2cccs2)C(C(=O)OCC)=C(C)N1 (stereo not given),53.6% (active)
4,CC(C)CC(=O)Nc1ncnc2c1C(=O)CC(C)(C)C2,-2.6%
5,COc1ccc(Nc2cc(C)nc(-n3nc(C)cc3C)n2)cc1,79.2% (active)
6,COc1ccc(S(=O)(=O)n2nc(OC(=O)c3ccc(C)cc3)cc2N)cc1,-7.7%
7,CCCCSc1nnc(C)c(=O)[nH]1,-3.8%
8,COc1cc(NS(=O)(=O)c2ccc(C)cc2C)cc(OC)c1OC,30.3%
9,CCOC(=O)c1c2n(c3ccc(O)cc13)CCCCC2,2.9%
10,Cc1ccc2c(c1)C(c1ccccc1)N(C(=O)c1ccc(Br)o1)CC(=O)N2 (stereo not given),-13.7%
11,COc1ccc(N/C=C(\C#N)c2nc3ccccc3n2C)c(OC)c1,44.3%
12,CCOc1ccc(N2CC(C(=O)Nc3cccc(C)c3C)CC2=O)cc1 (stereo not given),15.6%
13,CN1CCN(Cc2ccc(OCc3ccccc3)cc2)CC1,33.9%
14,COc1cc(C(=S)N2CCCCC2)ccc1OCC(=O)N1CCCC1,-1.9%
15,Cc1cccc(-n2c(SCC(=O)Nc3nonc3C)nnc2-c2ccoc2C)c1,-13.8%
16,OC(CCN1CCCCC1)(c1ccccc1)C1CCCCC1 (stereo not given),14.3%
17,COc1ccc(-n2nnnc2SCC(=O)Nc2cccc(NC(C)=O)c2)cc1OC,11.1%
18,CC(=O)C1=C(C)NC(SCC(=O)c2ccc(F)cc2)=C(C#N)C1c1ccco1 (stereo not given),90.5% (active)
19,Cc1cc(OCc2nn[nH]n2)c2c(C)c(Cc3ccccc3)c(=O)oc2c1,13.7%
20,CCOc1ccc(NC(=O)CCS(=O)(=O)c2ccc3c(c2)CCCN3C(C)=O)cc1,-19.8%

row,SMILES,cytotoxicity
1,Cc1ccccc1Cn1cc(NC(=O)c2noc3c2CC(C(C)(C)C)CC3)cn1 (stereo not given),-6.5%
2,O=C(CN(Cc1ccccc1F)S(=O)(=O)c1ccc(Cl)cc1)NCCCO,-0.2%
3,O=C(Nc1nnc(-c2cccs2)o1)c1cccc(Oc2ccccc2)c1,35.3%
4,Nc1nc2nonc2nc1N1CCCCC1,-2.7%
5,COc1ccc2nc3sc(C(=O)NCc4cccs4)c(N)c3cc2c1,5.5%
6,Nc1nc(SCC(=O)N2CCCc3ccccc32)[nH]c(=O)c1-c1ccccc1,2.5%
7,Cc1ccc(CNc2ncc(-c3ccc4c(c3)OCO4)n2C)cc1,-5.9%
8,COc1ccc(Cl)cc1NC(=O)c1cccnc1,-1.6%
9,COc1ccccc1-c1nnc(NC(=O)c2ccc(S(=O)(=O)N(C)Cc3ccccc3)cc2)o1,64.9% (active)
10,CCOC(=O)N1CCC(NC(=O)CNS(=O)(=O)c2ccc(Br)s2)CC1,6.3%
11,Cn1nnnc1SCc1nc2ccccc2[nH]1,3.7%
12,Cc1ccc(CN(Cc2cccnc2)C(=O)CN2C(=O)COc3ccccc32)o1,-12.5%
13,Cc1ccccc1-c1cc(-c2ccccc2O)n[nH]1,44%
14,CCn1nnnc1SCCSc1nnnn1CC,9.6%
15,CN1Cc2cc(C(=O)c3cc(Cl)cc(CSc4ncccn4)c3O)cnc2NC1=O,66.2% (active)
16,CC(C)(C)NC(=O)C1N(c2cccnc2)C(=O)C2C(C(=O)Nc3ccccc3)C3(C)C=CC21O3 (stereo not given),-15.4%
17,CC(C)(C)C1CCc2nc(NC(=O)Cc3cn4ccsc4n3)sc2C1 (stereo not given),52.5% (active)
18,COc1ccc(OCc2nn3c(-c4ccccn4)nnc3s2)cc1,4%
19,CCOc1cccc2cc(-c3nnc(-c4ccccc4)o3)c(=O)oc12,-3.1%
20,CN1CCN(C(=O)CSc2nc(-c3cccs3)ccc2C#N)CC1,15.2%
